In PubChem BioAssay (NCATS):
Results filed as inconclusive are left out. A call without a number means that no potency is given here. Active and inactive are the calls of the source. The call rests on the fitted dose curve; in most records, active means well fitted curve in the direction sought with a large enough effect; inconclusive means small, poorly fitted or top-dose-only effect, or another doubt; inactive means no such curve, though single readings can be large; an effect the other way counts as inactive or inconclusive.

Assays:
[1] = biological target: ATP-dependent 6-phosphofructokinase (Trypanosoma brucei brucei) (UniProt O15648); experiment: qHTS Assay to Find Inhibitors of T. brucei phosphofructokinase: hit validation (AID 492961);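 further: luminescence reports ADP formed as PFK phosphorylates fructose-6-phosphate with ATP; series mostly up to about 51 µM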
Summary of the method: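 ADP-Glo luminescence read-out of ADP formed by 1.25 nM PFK from 0.1 mM ATP and 0.5 mM F6P (TEA pH 8.0, 45 min, RT). Compounds titrated; activity normalized to no-enzyme and full-enzyme controls.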

[2] = biological target: Ubiquitin carboxyl-terminal hydrolase 1 (Homo sapiens) (UniProt O94782); experiment: Inhibitors of USP1/UAF1: Pilot qHTS (AID 504865);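 further: rhodamine fluorescence freed from ubiquitin-rhodamine substrate followed over time; top concentration of the series differs between compounds; nearly all actives have a fitted effect of over 35% in size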
Summary of the method: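 Deubiquitinase activity followed as kinetic rhodamine fluorescence release from 150 nM Ub-Rho. 1 nM USP1/UAF1 with compound, after 15 min room-temperature preincubation, in HEPES pH 7.8 buffer containing TCEP, EDTA, BSA and Tween-20.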

[3] = Validation screen for small molecules that induce genotoxicity in human embryonic kidney (HEK293T) cells expressing luciferase-tagged ELG1 (AID 493106)
Summary of the method: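 In this validation screen, increased ELG1-luciferase signal flags compounds causing genetic stress. HEK293T reporter cells are treated 16 hr (37 °C, 5% CO2), developed with ONE-Glo for 30 min at room temperature, and imaged on a CCD-based reader.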

[4] = biological target: DNA dC->dU-editing enzyme APOBEC-3G (Homo sapiens) (UniProt Q9HC16); experiment: qHTS for inhibitors of Vif-A3G interactions: Validation (AID 588379)
Summary of the method: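 Yellow fluorescence (Ex 488, Em 500-530) of Vif-coexpressing HeLa A3G-eYFP cells, scanned by Acumen cytometer, reports blocked A3G degradation. Cells plated at 700/well overnight at 37 deg C before compound addition, then a further overnight compound incubation at 37 deg C.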

[5] = Inducers of the Endoplasmic Reticulum Stress Response (ERSR) in human glioma: Validation (AID 504836)
Summary of the method: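 ERSR induction read as luciferase luminescence (Bright-Glo, 10 min at room temperature) in stably transfected human U87-MG glioma cells exposed to compounds for 16 h, using GRP78 as sensor.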

Chain of ATP-dependent 6-phosphofructokinase (Trypanosoma brucei brucei) (O15648 whole entry, looked up): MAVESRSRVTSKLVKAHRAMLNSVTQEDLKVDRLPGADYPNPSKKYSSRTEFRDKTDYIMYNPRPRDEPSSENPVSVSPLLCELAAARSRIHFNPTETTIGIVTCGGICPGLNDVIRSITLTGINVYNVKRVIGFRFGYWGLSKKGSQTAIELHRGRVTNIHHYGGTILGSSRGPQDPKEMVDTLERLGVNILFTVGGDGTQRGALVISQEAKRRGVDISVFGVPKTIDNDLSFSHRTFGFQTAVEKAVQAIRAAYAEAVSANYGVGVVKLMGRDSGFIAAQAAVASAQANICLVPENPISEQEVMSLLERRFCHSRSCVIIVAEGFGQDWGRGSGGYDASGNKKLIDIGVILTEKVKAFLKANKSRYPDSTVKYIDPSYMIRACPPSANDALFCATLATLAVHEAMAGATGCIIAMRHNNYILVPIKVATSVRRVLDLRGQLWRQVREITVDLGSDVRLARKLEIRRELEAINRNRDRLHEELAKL
Chain of DNA dC->dU-editing enzyme APOBEC-3G (Homo sapiens) (Q9HC16 whole entry, looked up): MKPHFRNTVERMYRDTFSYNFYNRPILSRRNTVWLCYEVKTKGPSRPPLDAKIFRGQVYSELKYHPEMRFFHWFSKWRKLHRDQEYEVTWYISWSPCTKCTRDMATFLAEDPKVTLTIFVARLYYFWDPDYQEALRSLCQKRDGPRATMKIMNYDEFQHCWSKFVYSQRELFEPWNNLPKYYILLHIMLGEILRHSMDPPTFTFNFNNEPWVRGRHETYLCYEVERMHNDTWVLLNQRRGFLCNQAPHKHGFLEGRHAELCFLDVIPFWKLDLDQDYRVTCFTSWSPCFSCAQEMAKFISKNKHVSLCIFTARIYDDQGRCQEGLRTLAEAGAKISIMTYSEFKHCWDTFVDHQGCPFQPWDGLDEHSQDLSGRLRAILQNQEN
Chain of Ubiquitin carboxyl-terminal hydrolase 1 (Homo sapiens) (O94782 whole entry, looked up): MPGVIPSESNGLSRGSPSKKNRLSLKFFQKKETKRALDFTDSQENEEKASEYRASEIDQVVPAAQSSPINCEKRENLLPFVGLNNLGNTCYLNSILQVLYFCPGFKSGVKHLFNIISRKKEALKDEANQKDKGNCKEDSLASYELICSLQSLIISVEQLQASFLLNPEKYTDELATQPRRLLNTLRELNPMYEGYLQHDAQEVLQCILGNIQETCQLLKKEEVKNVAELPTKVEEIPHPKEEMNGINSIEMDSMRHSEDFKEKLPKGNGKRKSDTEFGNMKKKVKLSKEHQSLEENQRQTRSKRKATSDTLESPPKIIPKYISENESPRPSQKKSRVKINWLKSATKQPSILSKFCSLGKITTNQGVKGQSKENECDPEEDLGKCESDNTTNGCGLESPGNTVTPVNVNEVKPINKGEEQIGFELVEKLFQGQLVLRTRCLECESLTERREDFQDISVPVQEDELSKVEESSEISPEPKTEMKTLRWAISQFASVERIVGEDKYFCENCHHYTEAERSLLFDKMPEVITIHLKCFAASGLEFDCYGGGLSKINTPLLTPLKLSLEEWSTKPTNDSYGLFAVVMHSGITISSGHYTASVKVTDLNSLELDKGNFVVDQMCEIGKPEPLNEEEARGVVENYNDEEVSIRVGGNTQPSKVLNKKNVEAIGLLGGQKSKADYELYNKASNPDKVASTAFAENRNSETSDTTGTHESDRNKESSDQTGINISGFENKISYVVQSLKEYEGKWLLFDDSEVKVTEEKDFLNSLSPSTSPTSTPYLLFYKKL

## CC(C)NCC(O)c1ccccc1Cl (stereo not given)
[1]
  outcome: inactive
[2]
  Potency: inactive

## CN(C)C(=O)C(CCN1CCC(O)(c2ccc(Cl)cc2)CC1)(c1ccccc1)c1ccccc1
[3]
  Potency: inactive

## NP(N)(=O)NC(=O)c1ccc(F)cc1
[4]
  outcome: inactive

## O=C1CCc2cc(OCCCCc3nnnn3C3CCCCC3)ccc2N1
[5]
  outcome: inactive

## C[C@H]1c2cccc(O)c2C(O)=C2C(=O)[C@]3(O)C(O)=C(C(N)=O)C(=O)[C@@H](N(C)C)[C@@H]3[C@@H](O)[C@@H]21
[5]
  outcome: inactive

## CCCN1C[C@H](CSC)C[C@@H]2c3cccc4[nH]cc(c34)C[C@H]21
[5]
  outcome: inactive

## Cc1c(OCC(F)(F)F)ccnc1CS(=O)c1nc2ccccc2[nH]1 (stereo not given)
[5]
  outcome: inactive

## O=c1[nH]cc(F)c(=O)[nH]1
[5]
  outcome: inactive

## CCCN(CCC)CCc1cccc2c1CC(=O)N2
[5]
  outcome: inactive

## CC(CN(C)C)CN1c2ccccc2CCc2ccccc21 (stereo not given)
[5]
  outcome: inactive

## CSc1ccc2c(c1)N(CCC1CCCCN1C)c1ccccc1S2 (stereo not given)
[5]
  outcome: inactive

## CC/C(=C(\c1ccccc1)c1ccc(OCCN(C)C)cc1)c1ccccc1
[5]
  outcome: inactive

## O=C1CCC(N2C(=O)c3ccccc3C2=O)C(=O)N1 (stereo not given)
[5]
  outcome: inactive

## CN(C)CCOC(C)(c1ccccc1)c1ccccn1 (stereo not given)
[5]
  outcome: inactive

## O=C(C1CCCCC1)N1CC(=O)N2CCc3ccccc3C2C1 (stereo not given)
[5]
  outcome: inactive

## COCCCC/C(=N\OCCN)c1ccc(C(F)(F)F)cc1
[5]
  outcome: inactive

## CCCCc1oc2ccccc2c1C(=O)c1cc(I)c(OCCN(CC)CC)c(I)c1
[5]
  outcome: inactive

## CC(CN1c2ccccc2Sc2ccccc21)N(C)C (stereo not given)
[5]
  outcome: inactive

## CCN(CC)CCCC(C)Nc1ccnc2cc(Cl)ccc12 (stereo not given)
[5]
  outcome: inactive

## CCCC(CCC)C(=O)O
[5]
  outcome: inactive

## O=C(NCCN1CCOCC1)c1ccc(Cl)cc1
[5]
  outcome: inactive

## COc1cc2nc(N3CCN(C(=O)C4COc5ccccc5O4)CC3)nc(N)c2cc1OC (stereo not given)
[5]
  outcome: inactive

## CNC1(C)C2CCC(C2)C1(C)C (stereo not given)
[5]
  outcome: inactive

## Clc1ccc2c(c1)C(N1CCNCC1)=Nc1ccccc1O2
[5]
  outcome: inactive

## O=c1n(CCCN2CCN(c3cccc(Cl)c3)CC2)nc2ccccn12
[5]
  outcome: inactive

## CC(=O)N[C@@H](CS)C(=O)O
[5]
  outcome: inactive

## NNCCc1ccccc1
[5]
  outcome: inactive

## CC(C)NCC(O)c1ccc(O)c(O)c1 (stereo not given)
[5]
  outcome: inactive

## O=C1NC(=O)C(c2ccccc2)(c2ccccc2)N1
[5]
  outcome: inactive

## CNCCCC1c2ccccc2C=Cc2ccccc21
[5]
  outcome: inactive

## CN1CC(=O)N/C1=N/C(=O)Nc1cccc(Cl)c1
[5]
  outcome: inactive

## CN(C)c1nc(N(C)C)nc(N(C)C)n1
[5]
  outcome: inactive

## NC12CC3CC(CC(C3)C1)C2
[5]
  outcome: inactive

## NNc1nncc2ccccc12
[5]
  outcome: inactive

## COc1ccccc1OCCNCC(O)COc1cccc2[nH]c3ccccc3c12 (stereo not given)
[5]
  outcome: inactive

## Cc1oncc1C(=O)Nc1ccc(C(F)(F)F)cc1
[5]
  outcome: inactive

## CN1CCN(C2=Nc3ccccc3Oc3ccc(Cl)cc32)CC1
[5]
  outcome: inactive

## CC12CC3CC(C)(C1)CC(N)(C3)C2
[5]
  outcome: inactive

## NC(=O)c1cn(Cc2c(F)cccc2F)nn1
[5]
  outcome: inactive
